Experimental findings from PubChem BioAssay (NCATS) are described below.

Results filed as inconclusive are left out. Entries that show only a call come without a potency. Calls of active or inactive are those of the source. Calls follow the shape of the dose curve; as a rule, active = well fitted inhibition curve with a large enough effect; inconclusive = small, poorly fitted or top-dose-only effect; inactive = flat fitted curve, though single readings scatter.
Potency is read from the fitted curve at half-maximal effect.

One test has as its system CP191. Description: qHTS profiling for inhibitors of Plasmodium falciparum proliferation (AID 504749). Also: nearly all actives have a fitted effect of over 60% in size. The conditions noted are these: P. falciparum in erythrocytes, SYBR Green DNA, 72 h; series mostly up to 28.7 µM. In short, it runs like this:
(§1)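 Fluorescence of SYBR Green-bound parasite DNA, read at 485/535 nm, served as the growth measure. Infected erythrocytes were cultured with compound 72 h; artemisinin (0.29 uM) and DMSO wells defined the normalization range.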
(In qHTS, concentration-response curves come from the screen itself.)
On to `CC(C)OC(=O)C(C(=O)OC(C)C)=C1SC=CS1`, for which the Potency result was “inactive”.

Take `CC[C@H](NC(C)C)[C@H](O)c1ccc(O)c2[nH]c(=O)ccc12`: the Potency entry was “inactive”.

Regarding `NC(=O)c1cccnc1`, the Potency result is “inactive”.

For `Cc1ccnc2c1NC(=O)c1cccnc1N2C1CC1`, the Potency entry was “inactive”.

For `O=P(O)(O)C(O)(Cc1cccnc1)P(=O)(O)O`, the Potency result is “inactive”.

For `CCc1c2c(nc3ccc(OC(=O)N4CCC(N5CCCCC5)CC4)cc13)-c1cc3c(c(=O)n1C2)COC(=O)[C@]3(O)CC`, the Potency entry was “inactive”.

As to `C#CCN[C@@H]1CCc2ccccc21`, the Potency entry is “inactive”.

With `CNS(=O)(=O)Cc1ccc2[nH]cc(CCN(C)C)c2c1`, the Potency result is “inactive”.

As to `Cc1noc(NS(=O)(=O)c2ccc(N)cc2)c1C`, the Potency result is “inactive”.

For the compound `COc1c(N2CCNC(C)C2)c(F)cc2c(=O)c(C(=O)O)cn(C3CC3)c12` (stereo not given), the Potency entry is “inactive”.

In the case of `CCCN[C@H]1CCc2nc(N)sc2C1`, the Potency result is “inactive”.

`CN1CCN(c2c(F)cc3c(=O)c(C(=O)O)cn4c3c2OCN4C)CC1`: the Potency result was “inactive”.

Take `COc1cc(NCc2ccc3nc(N)nc(N)c3c2C)cc(OC)c1OC`: the Potency was 251 nM (active).

For `Cc1cccc(Nc2ccncc2S(=O)(=O)NC(=O)NC(C)C)c1`, the Potency result was “inactive”.

On to `CC1=NN(c2ccccc2)C(=O)C1`, for which the Potency entry was “inactive”.

`CCN(C)C(=O)Oc1cccc([C@H](C)N(C)C)c1`: the Potency result was “inactive”.

For `CN(C)c1ccc(C(=C2C=CC(=[N+](C)C)C=C2)c2ccc(N(C)C)cc2)cc1`, the Potency is 178 nM (active).

`NCCCC(O)(P(=O)(O)O)P(=O)(O)O`: the Potency entry was “inactive”.

With `COc1ccc(C(=O)CC(=O)c2ccc(C(C)(C)C)cc2)cc1`, the Potency entry was “inactive”.

With `Cn1nnc2c(C(N)=O)ncn2c1=O`, the Potency result was “inactive”.

Regarding `O=NN(CCCl)C(=O)NC1CCCCC1`, the Potency entry is “inactive”.

On to `Cc1nnc(NS(=O)(=O)c2ccc(N)cc2)s1`, for which the Potency entry was “inactive”.

Take `Cc1ncc([N+](=O)[O-])n1CCO`: the Potency result was “inactive”.

For `CCOCC(O)COc1ccc(NC(=O)CC[S+](C)C)cc1` (stereo not given), the Potency entry was “inactive”.

Take `CCOc1cc(N)c(Cl)cc1C(=O)NCC1CN(Cc2ccc(F)cc2)CCO1` (stereo not given): the Potency is 3980 nM (active).

For the compound `S=P(N1CC1)(N1CC1)N1CC1`, the Potency entry is “inactive”.

On to `COc1cnc(NS(=O)(=O)c2ccc(N)cc2)nc1`, for which the Potency entry is “inactive”.

In the case of `CC[C@H](C)C(=O)O[C@H]1C[C@@H](C)C=C2C=C[C@H](C)[C@H](CC[C@@H]3C[C@@H](O)CC(=O)O3)[C@H]21`, the Potency entry was “inactive”.

For the compound `CCCc1cc(C(N)=S)ccn1`, the Potency result was “inactive”.

The next test has as its system CP192. Described as above. The conditions noted are these: P. falciparum in erythrocytes, SYBR Green DNA, 72 h; series mostly up to 28.7 µM. Put shortly: as §1
Consider `CC(C)OC(=O)C(C(=O)OC(C)C)=C1SC=CS1`, for which the Potency result was “inactive”.

For `CC[C@H](NC(C)C)[C@H](O)c1ccc(O)c2[nH]c(=O)ccc12`, the Potency result is “inactive”.

Turning to `NC(=O)c1cccnc1`, the Potency result was “inactive”.

Turning to `Cc1ccnc2c1NC(=O)c1cccnc1N2C1CC1`, the Potency entry is “inactive”.

On to `O=P(O)(O)C(O)(Cc1cccnc1)P(=O)(O)O`, for which the Potency result was “inactive”.

In the case of `CCc1c2c(nc3ccc(OC(=O)N4CCC(N5CCCCC5)CC4)cc13)-c1cc3c(c(=O)n1C2)COC(=O)[C@]3(O)CC`, the Potency result was “inactive”.

On to `C#CCN[C@@H]1CCc2ccccc21`, for which the Potency result was “inactive”.

In the case of `CNS(=O)(=O)Cc1ccc2[nH]cc(CCN(C)C)c2c1`, the Potency result was “inactive”.

Regarding `Cc1noc(NS(=O)(=O)c2ccc(N)cc2)c1C`, the Potency entry is “inactive”.

As for `COc1c(N2CCNC(C)C2)c(F)cc2c(=O)c(C(=O)O)cn(C3CC3)c12` (stereo not given), the Potency entry was “inactive”.

Regarding `CCCN[C@H]1CCc2nc(N)sc2C1`, the Potency entry is “inactive”.

For the compound `CN1CCN(c2c(F)cc3c(=O)c(C(=O)O)cn4c3c2OCN4C)CC1`, the Potency result is “inactive”.

As for `COc1cc(NCc2ccc3nc(N)nc(N)c3c2C)cc(OC)c1OC`, the Potency is 3010 nM (active).

For `Cc1cccc(Nc2ccncc2S(=O)(=O)NC(=O)NC(C)C)c1`, the Potency entry was “inactive”.

On to `CC1=NN(c2ccccc2)C(=O)C1`, for which the Potency entry is “inactive”.

Regarding `CCN(C)C(=O)Oc1cccc([C@H](C)N(C)C)c1`, the Potency result is “inactive”.

`CN(C)c1ccc(C(=C2C=CC(=[N+](C)C)C=C2)c2ccc(N(C)C)cc2)cc1`: the Potency is 757 nM (active).

Consider `NCCCC(O)(P(=O)(O)O)P(=O)(O)O`, for which the Potency result is “inactive”.

Regarding `COc1ccc(C(=O)CC(=O)c2ccc(C(C)(C)C)cc2)cc1`, the Potency entry is “inactive”.

`Cn1nnc2c(C(N)=O)ncn2c1=O`: the Potency entry is “inactive”.

`O=NN(CCCl)C(=O)NC1CCCCC1`: the Potency entry is “inactive”.

With `Cc1nnc(NS(=O)(=O)c2ccc(N)cc2)s1`, the Potency result was “inactive”.

Turning to `Cc1ncc([N+](=O)[O-])n1CCO`, the Potency result was “inactive”.

Take `CCOCC(O)COc1ccc(NC(=O)CC[S+](C)C)cc1` (stereo not given): the Potency result is “inactive”.

As to `S=P(N1CC1)(N1CC1)N1CC1`, the Potency entry was “inactive”.

Take `COc1cnc(NS(=O)(=O)c2ccc(N)cc2)nc1`: the Potency result was “inactive”.

For `CC[C@H](C)C(=O)O[C@H]1C[C@@H](C)C=C2C=C[C@H](C)[C@H](CC[C@@H]3C[C@@H](O)CC(=O)O3)[C@H]21`, the Potency entry is “inactive”.

Turning to `CCCc1cc(C(N)=S)ccn1`, the Potency entry was “inactive”.

The next test has as its system CP194. The test is described as above. The conditions noted are these: P. falciparum in erythrocytes, SYBR Green DNA, 72 h; series mostly up to 28.7 µM. Put shortly:
as §1
Turning to `CC(C)OC(=O)C(C(=O)OC(C)C)=C1SC=CS1`, the Potency entry is “inactive”.

On to `CC[C@H](NC(C)C)[C@H](O)c1ccc(O)c2[nH]c(=O)ccc12`, for which the Potency entry is “inactive”.

`NC(=O)c1cccnc1`: the Potency result was “inactive”.

In the case of `Cc1ccnc2c1NC(=O)c1cccnc1N2C1CC1`, the Potency entry was “inactive”.

In the case of `O=P(O)(O)C(O)(Cc1cccnc1)P(=O)(O)O`, the Potency entry was “inactive”.

For the compound `CCc1c2c(nc3ccc(OC(=O)N4CCC(N5CCCCC5)CC4)cc13)-c1cc3c(c(=O)n1C2)COC(=O)[C@]3(O)CC`, the Potency entry is “inactive”.

In the case of `C#CCN[C@@H]1CCc2ccccc21`, the Potency entry was “inactive”.

In the case of `CNS(=O)(=O)Cc1ccc2[nH]cc(CCN(C)C)c2c1`, the Potency entry is “inactive”.

For `Cc1noc(NS(=O)(=O)c2ccc(N)cc2)c1C`, the Potency result was “inactive”.

`CCCN[C@H]1CCc2nc(N)sc2C1`: the Potency result is “inactive”.

Take `CN1CCN(c2c(F)cc3c(=O)c(C(=O)O)cn4c3c2OCN4C)CC1`: the Potency entry was “inactive”.

For `COc1cc(NCc2ccc3nc(N)nc(N)c3c2C)cc(OC)c1OC`, the Potency was 2690 nM (active).

Turning to `Cc1cccc(Nc2ccncc2S(=O)(=O)NC(=O)NC(C)C)c1`, the Potency result was “inactive”.

Take `CC1=NN(c2ccccc2)C(=O)C1`: the Potency entry is “inactive”.

`CCN(C)C(=O)Oc1cccc([C@H](C)N(C)C)c1`: the Potency entry is “inactive”.

Turning to `CN(C)c1ccc(C(=C2C=CC(=[N+](C)C)C=C2)c2ccc(N(C)C)cc2)cc1`, the Potency was 953 nM (active).

As for `NCCCC(O)(P(=O)(O)O)P(=O)(O)O`, the Potency result is “inactive”.

As to `COc1ccc(C(=O)CC(=O)c2ccc(C(C)(C)C)cc2)cc1`, the Potency result is “inactive”.

Turning to `Cn1nnc2c(C(N)=O)ncn2c1=O`, the Potency result is “inactive”.

For the compound `O=NN(CCCl)C(=O)NC1CCCCC1`, the Potency entry was “inactive”.

As for `Cc1nnc(NS(=O)(=O)c2ccc(N)cc2)s1`, the Potency entry was “inactive”.

For the compound `Cc1ncc([N+](=O)[O-])n1CCO`, the Potency result was “inactive”.

Regarding `CCOCC(O)COc1ccc(NC(=O)CC[S+](C)C)cc1` (stereo not given), the Potency result is “inactive”.

`CCOc1cc(N)c(Cl)cc1C(=O)NCC1CN(Cc2ccc(F)cc2)CCO1` (stereo not given): the Potency is 12000 nM (active).

As for `S=P(N1CC1)(N1CC1)N1CC1`, the Potency entry is “inactive”.

In the case of `COc1cnc(NS(=O)(=O)c2ccc(N)cc2)nc1`, the Potency entry was “inactive”.

Regarding `CC[C@H](C)C(=O)O[C@H]1C[C@@H](C)C=C2C=C[C@H](C)[C@H](CC[C@@H]3C[C@@H](O)CC(=O)O3)[C@H]21`, the Potency result is “inactive”.

For `CCCc1cc(C(N)=S)ccn1`, the Potency result is “inactive”.
